Measured values as given in PubChem BioAssay AID1508600 (Functional Genomics Laboratory (NCATS/FGL), 2020).
Hit rate of the full screen: of about 53,000 sequences, about 3,700 (7%) were called active.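 The calls were made as follows: active = gene knockdowns whose robust z-score for IL-1 alpha signal is at least 2 or at most -2, so actives lie on both sides; inactive = the rest.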 Many of the other results were omitted from the sample, so actives are more common in it than they were.

Assay: Components of the Cytosolic LPS Sensing Pathway: Gene Identification via Genome-wide siRNA Screen
Details: RAW264.7 macrophages, IL-1a HTRF, actives lie on both sides, screened at 100 nM (by protocol), cells primed 5 h with Pam3CSK4 first
Text: Non-canonical inflammasome activation by cytosolic LPS is a critical component of the host response to Gram-negative bacterial infection, however we lack a comprehensive understanding of the cellular processes that control this pathway. Here we describe a genome-wide siRNA screen to identify genes regulating the mouse macrophage IL-1 alpha response to cytosolic LPS.
RAW264.7 cells were maintained in complete DMEM media, comprising DMEM with 4.5 g/L glucose, 10% FBS (Gemini Bio-Products, West Sacramento, CA), 2 mM Glutamine (Lonza) and 20 mM HEPES (Lonza), hereafter complete DMEM.
The RNAi screen was conducted in 384-well format using the Ambion Silencer Mouse Genome siRNA Library (#4391425), which consists of three unique, nonoverlapping, nonpooled siRNAs for each of 17,000 gene targets. siRNA reagents ([…]) were stamped into 384-well white flat-bottom microplates (Corning, 3570) using a Velocity11 VPrep liquid handling system (Agilent) integrated into a BioCel robotic platform (Agilent) in columns 1-22, leaving columns 23-24 empty for negative (Ambion, Negative control #1) and positive (mouse Casp4) controls, respectively. The median value of each plate's negative control column was used to normalize sample wells, and the positive control was used to assess transfection efficiency and assay performance.
Lipofectamine RNAiMAX Transfection Reagent ([…]; Invitrogen) was added in […] serum-free, antibiotic-free media to plate wells using a Thermo Scientific Matrix WellMate and Microplate Stacker. Plates were incubated for 45 min at room temperature to allow for the sufficient formation of siRNA-lipid complexes. Cells were seeded at a density of 1x10^4 cells per well in 20 microL media containing 20% (vol/vol) FBS without antibiotics. The final concentration of siRNA in each well was 100 nM. Cells were cultured for 48h at 37 degrees C in 5% CO2 before addition of […] of TLR ligand Pam3CSK4 for 5 hours. The medium was then removed, replaced with […] growth media and cell were transfected with […] of LipidA and TransIT-TKO (Mirus) for 24 hour. At the end of the LipidA treatment, […] of supernatant was transferred to a 384 Greiner Bio-one non-binding low volume plate and […] of IL-1a HTRF reagent (Cisbio, 62MIL1APEH) was added and incubated at room temperature overnight. The plates were read on an EnVision plate reader (PerkinElmer). Cell viability was measured by adding 20ul Cell Titer Glo to the original plate and running a luminescence read on the EnVision. The quantified IL-1a signal for each siRNA gene-targeted well was divided by the median of the negative control wells and multiplied by 100 to achieve a negative control normalized value for each well/siRNA. This normalized value was then used to generate a robust z-score by first taking the log of each value and then by subtracting the median and dividing by the […].

z-score, inactive:
CCCAGUAAUAUGAAAAGAGTT against Gucy2f -0.408, GGAACAUUCUCUCCUUAUGTT against Ctps -0.168, CGCCUUCAUAAUGUAGUUGTT against Defb37 0.601, GGACAAAGCUAUUGGGAUUTT against Olfr402 1.45, CAUUGUCAUUCUAGUUGCATT against Olfr1251 0.64, GGGCUAUUGCAUCUUUUAATT against Olfr711 -0.0884, GGACCUUGAGAAAGUAGUCTT against Ms4a10 0.651, GCCACUGGUUCACCAUGCATT against Ugt1a9 -0.52, GGACAACACCCUGAUGAUATT against Vmn1r208 -1.07, GCUUCUAUUUUGGAUGAUGTT against Skint10 -1.2, GGUUCUGGAAGUGAAGGUGTT against Prg2 -0.00973, CCUACAGAGUACAGAUUAUTT against Atp6v0d1 -0.228, GCAUUUCGAAGUGCCCUUGTT against Gpr146 1.22, GGGAAACAAGCAUCUUCUGTT against Bmp5 -0.474, GGACCUAUAGUUCAACAAGTT against Pcf11 1.08, GGACGUGAAGUGAAGUCAUTT against 1810009N02Rik -0.626, GGUUCCUAAACAUACUUGUTT against Swi5 0.478, CCAAGUUCACAAUUGUUCUTT against Gimap8 -0.263, GGAGAGAGGGAAAAAAGAATT against Sox4 -0.317, GCAAUUAGUAACUGAGAAUTT against Dpp10 0.0628, GUGCUUUCGUGUUUUUCAATT against Klrb1b -0.388, GACCAUCUCCUUUACGGGCTT against Olfr71 0.133, GGUAAAAGCUACCAUUCAGTT against Ap2a2 -0.947, GCCAAUCUGAACUUGUGUUTT against Plet1 -0.931, GGGUUCAACACAGCCAAUGTT against Fam151a 0.987, GCUUGUUAAAAUUGGAAAGTT against Kif11 -1.47, GGCUACAAAGAUGCAGACUTT against Pi4k2a 0.22, GGUGUUUUGUGAAUUGAAATT against Leprotl1 -1.05, GCACCAUGAAUUCUAUUGCTT against Kcnmb1 -0.24, CCUCCUGACCUUAAUCUUGTT against P2rx1 0.507, GGAGAGACUUGAGAUUGUCTT against Ptx3 0.245, GGAAGAUCUGAAGUCAAUCTT against Mvk -1.08, CCUACUACUUCGUUAUCCGTT against Chrna2 0.447, CGUUGUGAGGUUAUACGACTT against Tbc1d20 -0.862, GCACCUGAGCUUUCGAAUATT against Fam3a -0.373, GGGAUCUGGAUUUAAUUUGTT against Arf5 0.523, GGAGAUGAUACAUAAUCUATT against Psmd12 -0.0292, GGAUGUCUAGUUAUACAUUTT against Mbd3l1 1.21, GCCCAUUCUAAACAAAUAATT against Ptcd1 -0.825, GGUUUGUUUUUGUUCGUUUTT against Cytip -0.067, GGUGCUUUAUUAGGUAUUCTT against Atp6v1g3 -1.26, GCGAACCCUAAGUAAGAAGTT against U2surp -0.989, GGAACCUAUUUUUUCGUAUTT against Gen1 -0.322

z-score, active:
GCAAUGGUUUCGGCUACGATT against Hoxb3 2.18, GGACAGUGGAAGGAAUCCATT against 2310033P09Rik -2.91, GCUGGGUGAUAAACAAUGUTT against Rhbg 3.42, GGAGAUUCUCCAUAACCUGTT against Rnf135 2.29, GGCUUUGCUACUUGGGAUATT against Wdr86 3.16, CGUACACCGUAUUCAUGACTT against Rapgef5 3.6, GGCAGCUGUAGAGGUGUUCTT against Haus7 2.36, GCAGAAAUGUCCAUCCAAATT against Sprr2k 2.36, GGGUGUAUUACCUCUCUCUTT against Pygl 2.12, GGAGAUCGAUAUUCGACUATT against 4933434E20Rik -2.48, GGCAUCCUGAGAGAACUCATT against Insyn1 -2.27
